Compound activity as filed in PubChem.
KCNH2 3.1 block – qHTS for Inhibitors of KCHN2 3.1: Mutant qHTS; actives 0.95% (n = 340,000); Potassium voltage-gated channel subfamily H member 2, brain isoform KCNH2 3.1 (human); U2OS KCNH2 3.1, thallium flux FluxOr; stronger effect = lower value; activity change, % (tested at about 1.8 µM);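 active means maximum activity change below -70%; inconclusive means maximum activity change from -70% to -50%; inactive means maximum activity change above -50%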;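 further: thallium influx rate constant from kinetic fluorescence after stimulation buffer; on the % scale 0 is the no-effect control and ±100 the full control effect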
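U2OS cells transduced with KCNH2 3.1 mutant virus (1.77 x 10^8 /mL, 4 h), plated overnight at 37 C, loaded 45 min with FluxOr dye plus Red40 quencher. Thallium flux rate constant from kinetic reads after stimulation buffer, normalised to controls.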
LDHA inh – qHTS assay for inhibitors of human lactate dehydrogenase; L-lactate dehydrogenase A chain (Homo sapiens), P00338; purified LDHA, NADH/diaphorase-resazurin fluorescence; stronger effect = lower value; activity change, % (values are at about 110 or 230 µM); actives 0.15% (n = 480,000); in the data active means activity change below about -30%; inconclusive means mostly about -25% to -30%;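 further: plate controls were DMSO wells for no effect and wells without enzyme for full effect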
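Remaining NADH was detected by diaphorase (0.133 mg/mL) converting 37 µM resazurin to fluorescent resorufin, read at 0 and 20 minutes. The preceding 5-minute room-temperature reaction used 2 nM LDHA, 0.2 mM sodium pyruvate and 0.06 mM NADH at pH 7.4.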
ClpP mod – qHTS Assay for Activators of ClpP. AID 651965, 2013. purified B. subtilis ClpP, FRET peptide cleavage, 20 min. ATP-dependent Clp protease proteolytic subunit (Bacillus subtilis (strain 168)), P80244. Potency, µM (titrated, usually from 57.5 µM), without a hit: at the top dose activity change, negative = active. actives 1.9% (n = 340,000); active means well fitted falling curve with a large enough effect; inconclusive means small, poorly fitted or top-dose-only effect; inactive means no such curve, though single readings can be large or run the other way; further: potency means the concentration at half of the fitted maximal effect; the source files actives as falling curves though it sought activators and does not explain the sign; nearly all actives have a fitted effect of over 65% in size
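Purified B. subtilis ClpP, 10 microg/mL final in Tris/HCl pH8 with KCl, BSA, glycerol and Tween-20, cleaved an Abz/nitrotyrosine-quenched decapeptide. Fluorescence (ex 320, em 430) was read at 0 and 20 min at room temperature. Delta was normalized to 5.8 microM ADEP and DMSO/no-enzyme controls.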
hERG WT inh – qHTS for Inhibitors of KCHN2 3.1: Wildtype qHTS. activity change, % at 1.84 µM. U2OS, BacMam KCNH2, thallium flux FluxOr; stronger effect = lower value. Voltage-gated inwardly rectifying potassium channel KCNH2 (Homo sapiens), Q12809. actives 0.37% (n = 340,000);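 active means maximum activity change below -70%; inconclusive means maximum activity change between -70% and -50%; inactive means maximum activity change above -50%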; further: on the % scale 0 is the no-effect control and ±100 the full control effect
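U2OS cells transduced with wild-type KCNH2 virus are loaded with FluxOr dye for 45 min, and thallium flux is measured in kinetic reads before and after stimulation buffer. Rate constants are normalized to DMSO controls.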
ALOX12 inh – Primary qHTS assay for inhibitors of human arachidonate 12S-lipoxygenase (ALOX12): Round 2 | purified 12hLO, xylenol orange hydroperoxide absorbance | AID 1671190, 2021 | Potency, µM (top dose mostly 108 µM), without a hit: at the top dose activity change, negative = inhibition, most hits filed as inhibitors | actives 1.1% (n = 580,000) | Polyunsaturated fatty acid lipoxygenase ALOX12 (Homo sapiens), P18054; active means well fitted inhibition curve with a large enough effect; inconclusive means small, poorly fitted or top-dose-only effect, or another doubt; inactive means no such curve, though single readings can be large or run the other way; further: potency means the concentration at half of the fitted maximal effect; on the % scale 0 is the no-effect control and ±100 the full control effect
Target sequence (P18054 whole entry, looked up): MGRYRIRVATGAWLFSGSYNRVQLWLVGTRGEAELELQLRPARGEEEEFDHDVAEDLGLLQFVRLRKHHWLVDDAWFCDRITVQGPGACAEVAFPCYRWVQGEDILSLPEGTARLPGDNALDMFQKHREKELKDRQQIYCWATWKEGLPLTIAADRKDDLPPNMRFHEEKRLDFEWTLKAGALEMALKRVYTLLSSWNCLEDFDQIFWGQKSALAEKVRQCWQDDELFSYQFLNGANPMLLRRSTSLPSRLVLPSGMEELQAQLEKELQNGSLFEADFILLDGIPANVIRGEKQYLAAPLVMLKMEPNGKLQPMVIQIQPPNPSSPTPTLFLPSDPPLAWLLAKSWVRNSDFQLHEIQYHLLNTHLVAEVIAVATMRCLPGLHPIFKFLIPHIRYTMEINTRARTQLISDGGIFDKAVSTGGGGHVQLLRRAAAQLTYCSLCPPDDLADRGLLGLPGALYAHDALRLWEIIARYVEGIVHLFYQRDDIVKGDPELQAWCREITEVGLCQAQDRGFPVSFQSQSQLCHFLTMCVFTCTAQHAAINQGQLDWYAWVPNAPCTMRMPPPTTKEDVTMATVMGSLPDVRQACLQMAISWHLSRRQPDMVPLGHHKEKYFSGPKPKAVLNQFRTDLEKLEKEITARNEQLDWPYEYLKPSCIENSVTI
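Purified human 12hLO (150 nM final) in 25 mM Hepes, 0.01% Triton X-100, pH 7.0 was preincubated 15 min at room temperature with compound. Then 40 uM arachidonic acid was added, 30 min. Hydroperoxide was read by Fe-XO absorbance ratio 573/405 nm.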
Chronic BCR inh – qHTS Assay to Find Inhibitors of Chronic Active B-Cell Receptor Signaling | ABC-DLBCL IkBa-CBG/CBR reporter, luminescence ratio, 4 h | Potency, µM (doses to about 46.1 µM), without a hit: at the highest dose activity change, negative = inhibition, usual class: inhibitors | AID 493014, 2011 | actives 0.05% (n = 340,000); active means well fitted inhibition curve with a large enough effect in the signal ratio, with a control signal flat, not every such curve was filed as active; inconclusive means small, poorly fitted or top-dose-only effect, or effect the other way, or a change in a side signal; the % refers to the signal ratio;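 further: potency means the concentration at half of the fitted maximal effect; plate controls were basal doxycycline-induced cells for no effect and cells given 10 µM MG132 for full effect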
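Compounds up to 46 uM were incubated four hours with TMD8 cells whose green CBG68 luciferase is fused to IkappaBalpha; red CBR luminescence normalised the signal, and concentration-effect curves were fitted to fusion, red and ratio data.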
* = called active by the depositor; ? = inconclusive; / = no result given; [ ] = remark or other dose. Rows were chosen to be rich in hits. Some 3% of all compounds tested hit in one or more screens of this group.

SMILES	KCNH2 3.1 block	LDHA inh	ClpP mod	hERG WT inh	ALOX12 inh	Chronic BCR inh
Nc1ccc2nc(-c3ccccc3)[nH]c2c1	-1	0	?	-9	-13%	?
CCCn1nc(S(=O)(=O)N2CCCCC2)c(C(=O)OCC)c1C	/	10	/	/	6.3µM*	/
COc1cccc(C(=O)N2CCC[C@H]2c2nc(-c3ccc(C)cc3)no2)c1	/	/	/	/	25%	/
COc1ccc2c(CN(C)CCOc3ccccc3Cl)cc(=O)oc2c1	/	-1	/	/	45%	/
CCOC(=O)c1ccc(-c2ccc(CO)o2)cc1	39	-1	0.71µM*	2	0%	?
COc1ccc(CC(=O)Nc2ccc(O)c(-c3nc4ccccc4o3)c2)cc1	/	-8	/	/	7%	/
COc1ccc(CN2C[C@@H](F)[C@@H](OCc3nc4ccccc4o3)C2)cc1	/	/	/	/	46%[176 µM]	/
CCOc1ccc2c(c1)[N+](C)(C)C(C)(C)C=C2C	-8	-16	/	5	?	1%
COC(=O)c1ccc2c(c1)C(C)(C)C(/C=C/c1ccc(O)cc1)=[N+]2C	-9	7	-16%	-11	5.6µM*	?
COc1cc(CN(CC2CCCO2)C(=O)COc2ccc(Cl)cc2C)cc(OC)c1OC (stereo not given)	/	7	/	/	13%	/
O=C(N/N=C/c1cccnc1)c1cc(-c2cccs2)nc2ccccc12	6	-12	25µM*	1	-1%	-5%
O=C(OCc1ccccc1)C1=NNC2C(=O)N(c3ccccc3)C(=O)C12 (stereo not given)	4	-7	22µM*	-9	-4%	4%
CCN(CC)CCCNC(=O)c1ccc2c(c1)NC(=O)C(CS(=O)(=O)Cc1ccc(F)cc1Cl)N2 (stereo not given)	/	3	3.2µM*	/	95%	3%
O=C(O)CCCC(=O)Nc1cccc(-c2nc3ccccc3[nH]2)c1	6	-15	25µM*	-12	-7%	?
CCCCCCCCc1nc(SC(C)C(=O)O)n[nH]1 (stereo not given)	-105*	-2	0%	-7	-2%	9%
CCOC(=O)c1c(S(=O)(=O)NCC(=O)N2CCCC2)c(C)n(C)c1C	/	-12	/	/	-17%	/
COc1cccc(-c2nccc(NCc3cccs3)n2)c1	/	/	/	/	-42%	/
CCCCn1c(=O)[nH]c(=O)c2c1nc(-c1ccccc1OC(F)F)n2C	-21	3	/	-7	-15%	?
CCn1nc(C(=O)Nc2cc(OC)c(OC)c(OC)c2)c2ccccc2c1=O	/	-7	/	/	?	/
COc1ccc(C(=O)c2sc(Nc3ccc(NC(C)=O)cc3)nc2C)cc1	-2	-1	0%	2	-26%	?
Cc1nc(NC(=O)c2cncc(Br)c2)ccc1Br	1	-8	-1%	1	?	4%
CCCOc1nc2ccccc2nc1N1CCC(C(N)=O)CC1	/	8	/	/	-9%	/
CCCNC(=O)c1oc2ccc3c(c2c1C)C(=O)CC(C)(C)O3	8	-1	28µM*	2	2%	-2%
CN1Cc2ncnc(NCCc3ccc(F)cc3)c2CN(c2ccc(Cl)cc2)C1=O	/	/	/	/	71µM*	/
Cc1cc(C)cc(C(=O)NC(=S)Nc2ccc3c(c2)OCCO3)c1	6	1	3%	-12	6.3µM*	-18%
SMILES	KCNH2 3.1 block	LDHA inh	ClpP mod	hERG WT inh	ALOX12 inh	Chronic BCR inh
Cc1ccc(S(=O)(=O)Nc2nc(C)c(NC(=O)Nc3ccc(Cl)cc3Cl)s2)cc1	/	-14	-3%	5	2µM*	-2%
S=c1[nH]c2cc3ccccc3cc2[nH]1	-3	4	2%	-5	?	?
CC(=O)N(c1cccc(C)c1)c1nc(COc2ccccc2C(N)=O)cs1	/	-13	/	/	?	/
Cc1ccc(F)cc1NC(=O)c1cc(-c2ccc[nH]2)n[nH]1	/	/	/	/	16µM*	/
CC1(C)CC(=O)C=C(c2cccc(OC(=O)c3ccc(-c4ccccc4)cc3)c2)C1=O	-156*	-7	-1%	-142*	-32%	/
Cc1ccc(S(=O)(=O)N=Nc2c(O)[nH]c3ccccc23)cc1C	-4	-36*	-22%	0	?	6%
Cc1ccc(-n2nc(CO)c(C(=O)NC(C)CCCc3ccccc3)n2)cc1 (stereo not given)	/	-7	32µM*	/	-12%	/
O=C(c1ccc(Cn2c(=S)[nH]c3ccc(N4CCOCC4)cc3c2=O)cc1)N1CCN(c2ccc(F)cc2)CC1	-11	-13	20µM*	-9	0%	-13%
COc1ccc(C(=O)COC(=O)c2ccc(Cl)nc2)cc1OC	-1	-3	22µM*	3	9%	1%
COc1ccc(NC(=O)CCS(=O)(=O)c2cc3c4c(c2)CCN4C(=O)CC3)cc1OC	/	-3	-2%	/	?	/
COc1ccc(N2CCN(CCNC(=O)CCCn3c(=O)[nH]c4cc(Cl)ccc4c3=O)CC2)cc1	-11	-10	28µM*	11	30%	-3%
Cc1ccc(NC(=O)CN(C)C(=O)c2ccc(S(=O)(=O)Nc3ccc(Cl)cc3)cc2)cc1	/	-21	/	/	7.9µM*	/
O=CN1CCN(C(=O)Cc2ccc([N+](=O)[O-])cc2)CC1	-19	-7	25µM*	-9	-31%	-2%
COC(=O)c1nn(-c2ccc3c(c2)CCN3C(C)=O)cc1O	19	-4	7.1µM*	-8	-5%	-8%
CCCNC(=O)COc1cccc(-c2nc(-c3ccc(C)cc3)no2)c1	/	1	/	/	5%	/
Cc1ccccc1CC(=O)Nc1cc(C(C)(C)C)on1	2	-3	/	-13	5µM*	-3%
Cc1ccc2[nH]c(-c3cccc(N)c3)cc2c1	18	1	16µM*	6	0%	?
Cc1cc(C)c2nc(N(CCCN(C)C)C(=O)c3ccc4c(c3)OCCO4)sc2c1	-86*	0	/	-8	?	?
CCC1(c2ccc(Cl)cc2)NC(=S)N(c2ccc(C)cc2)N1 (stereo not given)	-11	0	-5%	-18	28µM*	?
Cc1ccsc1/C=N/Nc1ccc(F)cc1F	-12	10	/	-7	40µM*	?
CCN1CCN(C(=O)Nc2cccc(C(F)(F)F)c2)CC1	-79*	-1	0%	5	5%	-2%
OC(CNCCC(c1ccccc1)c1ccccc1)COc1ccccc1 (stereo not given)	-97*	1	/	-11	?	?
